Measurements as given in PubChem BioAssay (EPA / NIEHS).
Records with an inconclusive call do not appear. Calls of active or inactive are those of the source. How the source made its calls, unless noted: active means hit-call score of the fitted dose curve at least 0.9, where 1 is the maximum; inconclusive means response in the unintended direction; inactive means score below 0.9.

Legend:
[1] = molecular target: human Norepinephrine Transporter (NET), SLC6A2 (gene 6530) (UniProt P23975); assay: NVS_TR_hNET: NovaScreen (NVS) Transporter Assay for human Norepinephrine Transporter (NET) (AID 2283377);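 further: cell-free membrane protein extracted from CHO cells expressing human NET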;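 on AC50: displacement of radioligand from human NET seen as loss of scintillation signal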
Sequence of human Norepinephrine Transporter (NET), SLC6A2 (gene 6530) (P23975 whole entry, looked up): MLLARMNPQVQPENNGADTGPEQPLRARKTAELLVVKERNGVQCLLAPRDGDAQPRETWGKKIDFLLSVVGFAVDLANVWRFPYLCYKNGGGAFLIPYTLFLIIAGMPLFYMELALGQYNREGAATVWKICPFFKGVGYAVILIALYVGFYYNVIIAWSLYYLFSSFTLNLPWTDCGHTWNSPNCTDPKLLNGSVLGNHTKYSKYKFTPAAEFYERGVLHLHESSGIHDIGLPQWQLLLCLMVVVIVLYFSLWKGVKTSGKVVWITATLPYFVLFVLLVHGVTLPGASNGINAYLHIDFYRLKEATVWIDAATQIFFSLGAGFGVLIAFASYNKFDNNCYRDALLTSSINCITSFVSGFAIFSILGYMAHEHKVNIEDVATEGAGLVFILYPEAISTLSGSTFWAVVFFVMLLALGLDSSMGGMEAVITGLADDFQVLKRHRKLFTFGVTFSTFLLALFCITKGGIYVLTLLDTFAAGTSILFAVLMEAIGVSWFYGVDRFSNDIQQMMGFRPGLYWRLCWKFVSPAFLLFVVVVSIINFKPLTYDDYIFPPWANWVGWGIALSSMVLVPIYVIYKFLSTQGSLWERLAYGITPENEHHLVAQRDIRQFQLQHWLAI
How it was run: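 CHO cell extracts expressing the transporter; tritiated or iodinated tracer displaced competitively; filtration plus scintillation readout at 1 h. Single-point duplicates at 25 uM, concentration series for follow-up; activity = signal drop relative to DMSO.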

[2] = CEETOX_H295R_11DCORT: CeeTox H295R High-throughput Steroidogenesis Assay for 11-Deoxycortisol (11DCORT) (AID 2283432; active means hit-call score of the fitted dose curve at least 0.9, where 1 is the maximum; inactive means score below 0.9); settings: actives raise or lower the signal
How it was run: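 H295R cells prestimulated 48 h with 10 uM forskolin, then exposed 48 h to chemical in 0.1% DMSO. 11-Deoxycortisol in medium quantified by HPLC-MS/MS after MTBE extraction; bidirectional fit versus DMSO. MTT viability read in same wells.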

[3] = CEETOX_H295R_OHPREG: CeeTox H295R High-throughput Steroidogenesis Assay for OH-Pregnenolone (OHPREG) (AID 2283434; active means hit-call score of the fitted dose curve at least 0.9, where 1 is the maximum; inactive means score below 0.9); settings: actives raise or lower the signal
How it was run: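 H295R, 10 uM forskolin pre-stim 48 h; test chemical 48 h, 0.1% DMSO final. MTBE extraction, reverse-phase C18 HPLC-ESI+ MS/MS of medium. Gain/loss vs DMSO; viability by MTT in same wells.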

[4] = CEETOX_H295R_OHPROG: CeeTox H295R High-throughput Steroidogenesis Assay for OH-Progesterone (OHPROG) (AID 2283435; active means hit-call score of the fitted dose curve at least 0.9, where 1 is the maximum; inactive means score below 0.9;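 on AC50: human adrenal H295R cells primed 48 h with 10 µM forskolin; 17alpha-hydroxyprogesterone secreted into medium measured by HPLC-MS/MS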); settings: actives raise or lower the signal
How it was run: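 Steps: seed H295R cells and adhere overnight; stimulate with 10 uM forskolin for 48 h; replace with chemical-containing medium (0.1% DMSO) for 48 h; extract medium with MTBE; quantify 17alpha-hydroxyprogesterone by reverse-phase C18 HPLC-MS/MS against a 7-point curve.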

[5] = CEETOX_H295R_CORTIC: CeeTox H295R High-throughput Steroidogenesis Assay for Corticosterone (CORTIC) (AID 2283437; active means hit-call score of the fitted dose curve at least 0.9, where 1 is the maximum; inactive means score below 0.9;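 further: corticosterone secreted into medium quantified by mass spectrometry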); settings: actives raise or lower the signal
How it was run: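 48 h forskolin (10 uM) prestim, then 48 h chemical exposure, final DMSO 0.1%. Readout: corticosterone in medium by LC-MS/MS after MTBE extraction. Gain/loss fit vs DMSO; MTT viability in same wells.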

[6] = CEETOX_H295R_CORTISOL: CeeTox H295R High-throughput Steroidogenesis Assay for Cortisol (AID 2283438; active means hit-call score of the fitted dose curve at least 0.9, where 1 is the maximum; inactive means score below 0.9); settings: actives raise or lower the signal
How it was run: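 Cortisol synthesis by H295R cells is measured 48 h after chemical dosing, following a 48 h stimulation with 10 uM forskolin. Hormone is extracted and quantified by HPLC-MS/MS, and activity is fitted bidirectionally against the DMSO control.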

[7] = CEETOX_H295R_DOC: CeeTox H295R High-throughput Steroidogenesis Assay for DOC (AID 2283439; active means hit-call score of the fitted dose curve at least 0.9, where 1 is the maximum; inactive means score below 0.9); settings: actives raise or lower the signal
How it was run: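 Steps: seed H295R, adhere overnight; 10 uM forskolin 48 h; replace with chemical medium (0.1% DMSO) 48 h; collect medium, MTBE extraction, HPLC-MS/MS for DOC. Viability then checked by MTT; cytotoxic chemicals diluted until viability ≥70%.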

[8] = CEETOX_H295R_ESTRADIOL: CeeTox H295R High-throughput Steroidogenesis Assay for Estradiol (AID 2283440; active means hit-call score of the fitted dose curve at least 0.9, where 1 is the maximum; inactive means score below 0.9;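 further: estradiol secreted into medium quantified by LC-MS/MS after dansyl derivatisation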); settings: actives raise or lower the signal
How it was run: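 H295R cells pre-stimulated 48 h with 10 uM forskolin, then exposed 48 h to chemical in 0.1% DMSO. Medium estradiol quantified by MTBE extraction, dansyl derivatisation and HPLC-MS/MS; bidirectional fit versus DMSO; MTT viability required >/=70%.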

[9] = CEETOX_H295R_ESTRONE: CeeTox H295R High-throughput Steroidogenesis Assay for Estrone (AID 2283441; active means hit-call score of the fitted dose curve at least 0.9, where 1 is the maximum; inactive means score below 0.9); settings: actives raise or lower the signal
How it was run: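 Estrone secreted into medium quantified by LC-MS/MS after dansyl chloride derivatization, following 48 h chemical exposure (0.1% DMSO final) of forskolin-prestimulated (10 uM, 48 h) H295R cells; gain or loss fitted against DMSO; MTT viability in same wells.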

[10] = molecular target: mouse Estrogen Receptor alpha (Era), Esr1 (gene 13982) (UniProt P19785); assay: NVS_NR_mERa: NovaScreen (NVS) Nuclear Receptor Binding Assay for mouse Estrogen Receptor alpha (Era) (AID 2283378);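 further: hit means loss of bound radioligand signal relative to DMSO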
Sequence of mouse Estrogen Receptor alpha (Era), Esr1 (gene 13982) (P19785 whole entry, looked up): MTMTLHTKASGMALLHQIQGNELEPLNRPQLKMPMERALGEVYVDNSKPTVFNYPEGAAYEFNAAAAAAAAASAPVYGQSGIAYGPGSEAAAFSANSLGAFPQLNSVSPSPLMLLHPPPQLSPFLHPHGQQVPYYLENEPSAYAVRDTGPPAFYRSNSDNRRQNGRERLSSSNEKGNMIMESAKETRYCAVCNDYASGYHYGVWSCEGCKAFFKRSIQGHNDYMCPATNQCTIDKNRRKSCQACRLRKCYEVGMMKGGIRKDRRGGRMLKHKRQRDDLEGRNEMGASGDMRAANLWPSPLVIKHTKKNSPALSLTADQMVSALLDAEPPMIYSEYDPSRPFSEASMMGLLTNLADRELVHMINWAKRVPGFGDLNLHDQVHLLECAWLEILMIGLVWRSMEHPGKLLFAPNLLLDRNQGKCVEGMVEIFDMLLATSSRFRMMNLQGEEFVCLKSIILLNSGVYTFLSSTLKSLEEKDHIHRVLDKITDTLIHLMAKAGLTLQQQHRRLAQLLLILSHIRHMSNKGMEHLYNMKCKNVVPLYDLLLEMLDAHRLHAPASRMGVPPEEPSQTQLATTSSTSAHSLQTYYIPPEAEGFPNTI
How it was run: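 Cell-free radioligand competitive displacement binding, read by filter-based scintillation counting 18 h after dosing. Primary screen run in duplicate at 25 uM, actives retested in concentration series; loss of signal versus DMSO.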

[11] = CEETOX_H295R_ANDR: CeeTox H295R High-throughput Steroidogenesis Assay for Androstenedione (ANDR) (AID 2283436; active means hit-call score of the fitted dose curve at least 0.9, where 1 is the maximum; inactive means score below 0.9;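 further: human H295R adrenal cells exposed for 48 h with androstenedione measured in medium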); settings: actives raise or lower the signal
How it was run: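 48 h chemical exposure, H295R cells, DMEM/F12 + ITS+ and Nu-Serum. Medium androstenedione: MTBE extraction, C18 reverse-phase HPLC, ESI+ MS/MS. Fit bidirectional vs DMSO; MTT viability in same wells.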

[12] = molecular target: Estrogen receptor beta (Homo sapiens) (UniProt Q92731); assay: OT_ER_ERbERb_1440: Odyssey Thera (OT) 24-hour HEK293T Protein-Complementation Assay for Estrogen Receptor-beta/-beta Homodimer (AID 2283380);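 further: scored as signal increase over DMSO baseline for both agonists and antagonists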
Sequence of Estrogen receptor beta (Homo sapiens) (Q92731 whole entry, looked up, the tested form may be a part): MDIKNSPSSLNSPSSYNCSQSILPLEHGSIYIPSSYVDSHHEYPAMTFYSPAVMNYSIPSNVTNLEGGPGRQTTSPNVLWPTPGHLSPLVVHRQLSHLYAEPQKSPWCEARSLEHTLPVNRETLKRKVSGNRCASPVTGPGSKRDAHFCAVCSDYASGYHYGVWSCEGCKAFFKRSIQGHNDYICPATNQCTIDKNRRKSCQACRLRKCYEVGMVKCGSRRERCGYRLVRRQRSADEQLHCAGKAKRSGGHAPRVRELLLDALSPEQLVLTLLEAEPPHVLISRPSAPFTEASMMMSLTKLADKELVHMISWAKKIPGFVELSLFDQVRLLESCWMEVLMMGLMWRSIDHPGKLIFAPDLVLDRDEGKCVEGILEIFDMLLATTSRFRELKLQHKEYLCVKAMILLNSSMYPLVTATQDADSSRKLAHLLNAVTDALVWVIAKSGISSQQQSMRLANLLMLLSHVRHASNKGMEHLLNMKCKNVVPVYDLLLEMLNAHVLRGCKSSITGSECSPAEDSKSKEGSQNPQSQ
How it was run: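 HEK293T cells stably expressing ER beta LBD (aa 310-547) homodimer fragment-complementation reporter, dosed 24 h. Cells formaldehyde-fixed, Draq5-stained; gain in nuclear (agonist) or nuclear plus cytoplasmic (antagonist) fluorescence versus DMSO read by laser scanning cytometry.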

[13] = molecular target: Estrogen receptor (Homo sapiens) (UniProt P03372); assay: OT_ERa_GFPERaERE_0480: Odyssey Thera (OT) 8-hour HeLa Transcription Induction Assay for Estrogen Receptor (AID 2283381; active means hit-call score of the fitted dose curve at least 0.9, where 1 is the maximum; inactive means score below 0.9)
Sequence of Estrogen receptor (Homo sapiens) (P03372 whole entry, looked up): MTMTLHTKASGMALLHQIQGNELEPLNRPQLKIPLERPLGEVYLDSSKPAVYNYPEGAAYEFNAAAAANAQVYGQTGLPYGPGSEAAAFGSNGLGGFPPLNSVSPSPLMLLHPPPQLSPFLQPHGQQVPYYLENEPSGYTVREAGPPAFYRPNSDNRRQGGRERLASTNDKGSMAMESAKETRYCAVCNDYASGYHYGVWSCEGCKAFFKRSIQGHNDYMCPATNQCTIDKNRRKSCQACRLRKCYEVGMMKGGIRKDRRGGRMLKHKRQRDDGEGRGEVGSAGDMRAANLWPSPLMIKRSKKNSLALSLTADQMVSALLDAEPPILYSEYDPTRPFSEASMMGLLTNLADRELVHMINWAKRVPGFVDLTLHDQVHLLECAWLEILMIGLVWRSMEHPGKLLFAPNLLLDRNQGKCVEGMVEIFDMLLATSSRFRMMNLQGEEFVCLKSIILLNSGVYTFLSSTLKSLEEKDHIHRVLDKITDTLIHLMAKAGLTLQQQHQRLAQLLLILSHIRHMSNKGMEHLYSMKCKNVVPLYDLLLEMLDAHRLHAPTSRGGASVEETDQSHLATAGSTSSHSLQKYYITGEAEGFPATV
How it was run: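 Human cervical HeLa cells were treated for 8 hours, after which ERE-driven GFP induction was measured by fluorescence microscopy; increases over DMSO baseline defined activity.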

[14] = molecular target: Estrogen receptor (Homo sapiens) (UniProt P03372); assay: OT_ERa_GFPERaERE_0120: Odyssey Thera (OT) 2-hour HeLa Transcription Induction Assay for Estrogen Receptor (AID 2283382)
How it was run: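 Cells (human cervical HeLa) receive compound, incubate 2 hours, then are imaged for fluorescent reporter induction. Images are quantified by high content analysis, and activity is fitted as gain of signal against DMSO.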

[15] = molecular target: Peroxisome proliferator-activated receptor gamma (Homo sapiens) (UniProt P37231); assay: OT_PPARg_PPARgSRC1_0480: Odyssey Thera (OT) 8-hour Protein-Complementation Assay for Peroxisome Proliferator-activated Receptor Gamma / SRC-1 Co-activator (AID 2283387)
Sequence of Peroxisome proliferator-activated receptor gamma (Homo sapiens) (P37231 whole entry, looked up, the tested form may be a part): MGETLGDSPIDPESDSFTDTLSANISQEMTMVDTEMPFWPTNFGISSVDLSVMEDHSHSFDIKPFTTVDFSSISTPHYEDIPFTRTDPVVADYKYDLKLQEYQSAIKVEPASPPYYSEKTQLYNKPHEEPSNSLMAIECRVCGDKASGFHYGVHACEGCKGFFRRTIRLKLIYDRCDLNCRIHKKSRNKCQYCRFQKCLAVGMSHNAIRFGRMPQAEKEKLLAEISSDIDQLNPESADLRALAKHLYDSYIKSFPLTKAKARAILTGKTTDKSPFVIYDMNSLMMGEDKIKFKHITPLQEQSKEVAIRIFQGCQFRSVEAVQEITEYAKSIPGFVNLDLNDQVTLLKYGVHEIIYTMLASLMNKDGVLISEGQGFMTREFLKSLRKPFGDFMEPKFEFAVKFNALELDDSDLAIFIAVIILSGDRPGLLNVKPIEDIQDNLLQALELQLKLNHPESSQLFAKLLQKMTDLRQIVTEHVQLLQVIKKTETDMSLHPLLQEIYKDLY
How it was run: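 HEK293T transiently transfected with PPARg and SRC-1 fused to Venus YFP fragments, compounds 8 h at 37C. Fixed, Draq5-stained cells imaged; nuclear/cytoplasmic 488 nm fluorescence ratio over at least 350 cells per image; gain fitted versus DMSO.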

[16] = molecular target: Peroxisome proliferator-activated receptor gamma (Homo sapiens) (UniProt P37231); assay: OT_PPARg_PPARgSRC1_1440: Odyssey Thera (OT) 24-hour Protein-Complementation Assay for Peroxisome Proliferator-activated Receptor Gamma/ SRC-1 Co-activator (AID 2283388)
How it was run: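 HEK293T transiently transfected with PPARg/SRC-1 split-Venus YFP fusions 48 h before dosing, then treated 24 h at 37C. Fixed cells imaged; nuclear/cytoplasmic 488 nm fluorescence ratio, gain of signal versus DMSO.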

[17] = molecular target: Bile acid receptor (Homo sapiens) (UniProt Q96RI1); assay: OT_FXR_FXRSRC1_0480: Odyssey Thera (OT) 8-hour HEK293T Protein-Complementation Assay for Farnesoid X receptor/SRC-1 Co-activator (AID 2283383)
Sequence of Bile acid receptor (Homo sapiens) (Q96RI1 whole entry, looked up, the tested form may be a part): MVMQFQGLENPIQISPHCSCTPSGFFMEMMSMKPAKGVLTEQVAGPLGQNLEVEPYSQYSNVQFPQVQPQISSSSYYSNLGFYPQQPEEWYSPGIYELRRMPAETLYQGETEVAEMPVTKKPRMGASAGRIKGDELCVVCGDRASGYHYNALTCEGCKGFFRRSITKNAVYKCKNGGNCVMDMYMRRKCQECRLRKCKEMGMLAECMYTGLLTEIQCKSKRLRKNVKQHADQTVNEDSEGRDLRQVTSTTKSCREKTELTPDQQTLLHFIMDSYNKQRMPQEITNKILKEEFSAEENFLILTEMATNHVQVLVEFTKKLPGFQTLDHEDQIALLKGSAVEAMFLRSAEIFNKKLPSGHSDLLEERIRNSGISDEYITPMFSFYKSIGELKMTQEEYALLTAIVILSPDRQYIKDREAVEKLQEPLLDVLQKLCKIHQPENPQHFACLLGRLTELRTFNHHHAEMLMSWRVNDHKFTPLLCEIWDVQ
How it was run: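 PCA, HEK293T, 8 h compound exposure; FXR–SRC-1 binding reconstitutes split reporter; fluorescence intensity; positive-direction fit vs DMSO.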

[18] = molecular target: Bile acid receptor (Homo sapiens) (UniProt Q96RI1); assay: OT_FXR_FXRSRC1_1440: Odyssey Thera (OT) 24-hour HEK293T Protein-Complementation Assay for Farnesoid X receptor/SRC-1 Co-activator (AID 2283384)
How it was run: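 Measures ligand-driven FXR–SRC-1 co-activator recruitment in HEK293T via fragment complementation, fluorescence intensity at 24 h. DMSO served as negative control and baseline for gain-of-signal fitting.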

[19] = molecular target: Retinoic acid receptor RXR-alpha (Homo sapiens) (UniProt P19793); assay: OT_NURR1_NURR1RXRa_1440: Odyssey Thera (OT) 24-hour HEK293T Protein Complementation Assay for Nurr1/retinoid X receptor (RXR) (AID 2283386)
Sequence of Retinoic acid receptor RXR-alpha (Homo sapiens) (P19793 whole entry, looked up, the tested form may be a part): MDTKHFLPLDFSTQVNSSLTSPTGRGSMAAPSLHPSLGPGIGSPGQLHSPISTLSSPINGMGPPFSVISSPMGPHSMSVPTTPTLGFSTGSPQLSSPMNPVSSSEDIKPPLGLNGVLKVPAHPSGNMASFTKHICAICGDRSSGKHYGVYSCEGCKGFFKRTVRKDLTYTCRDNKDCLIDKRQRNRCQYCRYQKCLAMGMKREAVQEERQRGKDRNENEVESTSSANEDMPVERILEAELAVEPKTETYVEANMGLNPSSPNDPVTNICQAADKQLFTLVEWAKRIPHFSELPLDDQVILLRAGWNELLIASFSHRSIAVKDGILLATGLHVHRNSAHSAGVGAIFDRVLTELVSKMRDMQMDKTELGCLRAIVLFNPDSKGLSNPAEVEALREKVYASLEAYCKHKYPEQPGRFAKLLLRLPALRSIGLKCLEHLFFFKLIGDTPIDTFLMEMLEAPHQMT
How it was run: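 Steps: fragment-tagged Nurr1 and RXRα expressed in HEK293T; compounds added; after 24 h, complemented reporter quantified by fluorescence intensity; signal increase over DMSO fitted as the single endpoint.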

[20] = molecular target: Agonist Androgen Response Element (ARE), AR (gene 367) (UniProt P10275); assay: OT_AR_ARELUC_AG_1440: Odyssey Thera (OT) 24-hour CHO-K1 Luciferase Assay for Agonist Androgen Response Element (ARE) (AID 2283379)
Sequence of Agonist Androgen Response Element (ARE), AR (gene 367) (P10275 whole entry, looked up): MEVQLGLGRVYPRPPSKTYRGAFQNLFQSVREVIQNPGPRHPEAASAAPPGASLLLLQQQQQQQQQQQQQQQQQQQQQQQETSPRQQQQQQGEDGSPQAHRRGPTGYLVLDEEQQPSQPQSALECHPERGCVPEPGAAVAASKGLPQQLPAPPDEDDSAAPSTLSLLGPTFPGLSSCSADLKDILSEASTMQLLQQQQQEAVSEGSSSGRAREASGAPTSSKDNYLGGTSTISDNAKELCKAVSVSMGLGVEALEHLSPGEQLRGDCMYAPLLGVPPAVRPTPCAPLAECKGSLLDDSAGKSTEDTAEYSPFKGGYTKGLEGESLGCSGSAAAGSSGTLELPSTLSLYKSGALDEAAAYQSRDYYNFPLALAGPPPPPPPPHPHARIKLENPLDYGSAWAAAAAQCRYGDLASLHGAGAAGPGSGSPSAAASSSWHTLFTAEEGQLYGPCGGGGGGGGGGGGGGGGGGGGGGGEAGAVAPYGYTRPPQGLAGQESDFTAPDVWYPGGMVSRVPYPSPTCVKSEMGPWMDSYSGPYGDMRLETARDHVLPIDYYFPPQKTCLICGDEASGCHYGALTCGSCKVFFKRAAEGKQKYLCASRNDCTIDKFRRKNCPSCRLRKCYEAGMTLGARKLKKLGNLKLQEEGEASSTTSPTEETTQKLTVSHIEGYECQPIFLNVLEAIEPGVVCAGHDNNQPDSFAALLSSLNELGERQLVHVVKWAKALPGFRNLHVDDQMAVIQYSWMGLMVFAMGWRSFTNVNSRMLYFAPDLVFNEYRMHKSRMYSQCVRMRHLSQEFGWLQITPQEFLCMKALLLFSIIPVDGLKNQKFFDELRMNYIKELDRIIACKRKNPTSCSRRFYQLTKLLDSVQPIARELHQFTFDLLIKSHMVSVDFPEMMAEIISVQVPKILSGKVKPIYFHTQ
How it was run: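 Gain-of-signal reporter endpoint: cells (CHO-K1, hamster) are treated 24 h, luciferin/ATP reagent added, and luminescence compared with DMSO baseline.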

With O=C(Nc1ccccc1SSc1ccccc1NC(=O)c1ccccc1)c1ccccc1 the outcome [1] was “inactive”, the outcome [2] was “inactive” and the outcome [3] was “inactive”. The outcome [4] was “inactive”, the outcome [5] was “inactive” and the outcome [6] was “inactive”. The outcome [7] was “inactive”, the outcome [8] was “inactive” and the outcome [9] was “inactive”.

In the case of COc1ccc(-c2coc3cc(O)ccc3c2=O)cc1, the AC50 [10] is reported as 0.143 µM (active).

With COc1ccc2nc(N)sc2c1 the AC50 [1] was 9.9 µM (active), the outcome [2] was “inactive” and the outcome [3] was “inactive”. For the same compound, the AC50 [4] was 7.33 µM (active), the outcome [11] was “inactive” and the outcome [5] was “inactive”. For the same compound, the outcome [6] was “inactive”, the outcome [7] was “inactive” and the outcome [8] was “inactive”. For the same compound, the outcome [9] was “inactive”.

In the case of CN(C)c1ccc(N=Nc2ccccc2C(=O)O)cc1, the outcome [10] is reported as “inactive”, the outcome [12] is reported as “inactive” and the outcome [13] is reported as “inactive”. For the same compound, the outcome [14] was “inactive”, the outcome [15] was “inactive” and the outcome [16] was “inactive”.

For O=S1(=O)OC(c2ccc(O)cc2)(c2ccc(O)cc2)c2ccccc21, the AC50 [10] was 20.1 µM (active), the outcome [12] was “inactive” and the AC50 [13] was 73 µM (active). The outcome [14] was “inactive”, the outcome [15] was “inactive” and the outcome [16] was “inactive”.

In the case of CCC(=O)Oc1ccc(/C(CC)=C(\CC)c2ccc(OC(=O)CC)cc2)cc1, the AC50 [10] is reported as 0.0132 µM (active).

In the case of CCC(Cc1ccccc1)(C(=O)c1ccc(N2CCOCC2)cc1)N(C)C (stereo not given), the outcome [10] is reported as “inactive”.

For COc1ccc(C(Cl)=C(c2ccc(OC)cc2)c2ccc(OC)cc2)cc1, the AC50 [10] was 4.88 µM (active).

In the case of CCCCCCCOC(=O)CCC, the outcome [12] is reported as “inactive”, the outcome [13] is reported as “inactive” and the outcome [14] is reported as “inactive”. The outcome [15] was “inactive” and the outcome [16] was “inactive”.

For CNC(=S)NN, the outcome [12] was “inactive”, the outcome [13] was “inactive” and the outcome [14] was “inactive”. The outcome [15] was “inactive” and the outcome [16] was “inactive”.

For CC(C)(C)c1ccc(OC(=O)c2ccccc2O)cc1, the AC50 [12] was 32 µM (active), the outcome [13] was “inactive” and the outcome [14] was “inactive”. The AC50 [17] was 35.6 µM (active), the AC50 [18] was 75.9 µM (active) and the AC50 [19] was 89 µM (active). For the same compound, the outcome [15] was “inactive” and the outcome [16] was “inactive”.

For O=c1cc(-c2ccccc2)oc2ccccc12, the outcome [20] was “inactive”, the AC50 [12] was 49.2 µM (active) and the outcome [13] was “inactive”. The outcome [14] was “inactive”, the outcome [15] was “inactive” and the outcome [16] was “inactive”.

In the case of CC(C)c1ccc2c(C(C)C)cc(C(C)C)c(S(=O)(=O)O)c2c1, the outcome [20] is reported as “inactive”, the outcome [13] is reported as “inactive” and the outcome [14] is reported as “inactive”. For the same compound, the outcome [17] was “inactive”, the outcome [15] was “inactive” and the outcome [16] was “inactive”.
